Columns and labels:
Conditions in all cases: concentration: 1 μM, replicates: in singlicate; n = 1
EPHA4 = test system: EPHA4
EPHA5 = test system: EPHA5
EPHA6 = test system: EPHA6
EPHA7 = test system: EPHA7
EPHA8 = test system: EPHA8
EPHB1 = test system: EPHB1
EPHB2 = test system: EPHB2
EPHB3 = test system: EPHB3
EPHB4 = test system: EPHB4
EPHB6 = test system: EPHB6
ERBB2 = test system: ERBB2
ERBB3 = test system: ERBB3
ERBB4 = test system: ERBB4
ERK1 = test system: T1, ERK1
T1 construct: gene MAPK3

ERK2 = test system: T2, ERK2
T2 construct: gene MAPK1

ERK3 = test system: T3, ERK3
T3 construct: gene MAPK6

ERK4 = test system: T4, ERK4
T4 construct: gene MAPK4

ERK5 = test system: T5, ERK5
T5 construct: gene MAPK7

ERK8 = test system: T6, ERK8
T6 construct: gene MAPK15

ERN1 = test system: ERN1
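Note: KINOMEscan kinase panel screen.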

SMILES | %Inh (EPHA4) [%] | %Inh (EPHA5) [%] | %Inh (EPHA6) [%] | %Inh (EPHA7) [%] | %Inh (EPHA8) [%] | %Inh (EPHB1) [%] | %Inh (EPHB2) [%] | %Inh (EPHB3) [%] | %Inh (EPHB4) [%] | %Inh (EPHB6) [%] | %Inh (ERBB2) [%] | %Inh (ERBB3) [%] | %Inh (ERBB4) [%] | %Inh (ERK1) [%] | %Inh (ERK2) [%] | %Inh (ERK3) [%] | %Inh (ERK4) [%] | %Inh (ERK5) [%] | %Inh (ERK8) [%] | %Inh (ERN1) [%]
Nc1nc(-c2nccs2)c(-c2ccnc3ccccc23)s1 [GW693542] | 11 | 0 | 8 | 10 | 17 | 13 | 0 | 10 | 1 | 5 | 36 | 0 | 27 | 6 | 0 | 0 | 18 | 0 | 0 | 0
O=C1NC(=O)C(N2CCc3ccccc32)=C1c1ccccc1Cl [SB-373598] | 24 | 0 | 18 | 18 | 36 | 9 | 0 | 14 | 20 | 31 | 26 | 0 | 0 | 17 | 0 | 23 | 11 | 0 | 0 | 13
Cc1cccc(-c2cc(Nc3ccncc3)c3ccccc3n2)n1 [GSK223675] | 0 | 0 | 0 | 0 | 0 | 4 | 0 | 0 | 0 | 25 | 0 | 0 | 26 | 0 | 0 | 0 | 25 | 0 | 0 | 13
CC1=C(C(=O)Nc2cc3cn[nH]c3cc2F)C(c2ccc(C(F)(F)F)cc2)CC(=O)N1 (stereo not shown) [GSK429286] | 4 | 0 | 12 | 11 | 23 | 3 | 10 | 21 | 10 | 17 | 9 | 0 | 63 | 8 | 0 | 14 | 10 | 0 | 0 | 2
O=C(Nc1n[nH]c2nc(-c3nccs3)c(Br)cc12)C1CCCC1 [SB-742609] | 25 | 0 | 20 | 10 | 14 | 0 | 0 | 26 | 10 | 46 | 0 | 0 | 0 | 10 | 2 | 0 | 100 | 0 | 60 | 12
Cc1cc(NCC(c2ccccc2)c2ccccc2)nc(NCc2ccc(C(F)(F)F)cc2)n1 [GW497681] | 0 | 0 | 0 | 7 | 6 | 0 | 0 | 0 | 7 | 8 | 21 | 1 | 27 | 0 | 0 | 0 | 5 | 0 | 0 | 0
COc1cccc(NC(=O)NC2CCN(c3ccnc(Nc4ccc(F)cc4)n3)C2)c1 (stereo not shown) [GSK1379721] | 0 | 0 | 0 | 0 | 3 | 17 | 0 | 0 | 0 | 33 | 28 | 0 | 7 | 0 | 0 | 0 | 21 | 0 | 0 | 19
Cn1cncc1-c1ccc2ncnc(Nc3ccc(OCc4ccccc4)cc3)c2c1 [GW320571] | 13 | 2 | 19 | 1 | 12 | 6 | 0 | 23 | 8 | 3 | 99.4 | 43 | 61 | 13 | 10 | 0 | 0 | 0 | 25 | 0
COc1cc2ncnc(Nc3ccc4nc(-c5ccccc5)[nH]c4c3)c2cc1OC.Cl [GW282450] | 0 | 0 | 0 | 0 | 0 | 38 | 1 | 3 | 22 | 18 | 23 | 0 | 33 | 0 | 0 | 0 | 0 | 0 | 0 | 4
Cc1ccccc1-n1cnc2c(N)ncnc21 [SKF-97510] | 4 | 0 | 0 | 0 | 0 | 1 | 0 | 0 | 0 | 7 | 0 | 0 | 0 | 0 | 0 | 2 | 0 | 0 | 0 | 0
COc1ccccc1-c1ccc2c(NC(=O)C3CC3)n[nH]c2n1 [SB-711239] | 13 | 0 | 9 | 4 | 9 | 0 | 11 | 15 | 14 | 6 | 0 | 22 | 23 | 3 | 3 | 0 | 0 | 0 | 0 | 0

— article PMC5540273 (PLoS ONE, 2017)
